Test results from PubChem BioAssay (EPA / NIEHS).
The source made the active and inactive calls. How the source made its calls: active means hit-call score of the fitted dose curve at least 0.9, where 1 is the maximum; inactive means score below 0.9.

Test: ATG_FoxO_CIS: Attagene CIS-FACTORIAL HepG2 Assay for human Forkhead box O (FoxO) (AID 2282943)
Details: HepG2 Attagene cis-reporter, FoxO element, mRNA; actives raise or lower the signal
Method: ATG_CIS is a cell-based, multiplexed-readout assay that uses HepG2, a human liver cell line, with measurements taken at 24 hours after chemical dosing in a 24-well plate.ATG_FoxO_CIS is one of 52 assay component(s) measured or calculated from the ATG_CIS assay. It is designed to make measurements of mRNA induction, a form of inducible reporter, as detected with fluorescence intensity signals by Reverse transcription polymerase chain reaction (RT-PCR) and Capillary electrophoresis technology.Data from the assay component ATG_FoxO_CIS was analyzed into 1 assay endpoint. This assay endpoint, ATG_FoxO_CIS, was analyzed with bidirectional fitting relative to DMSO as the negative control and baseline of activity. Using a type of inducible reporter, measures of mRNA for gain or loss-of-signal activity can be used to understand the reporter gene at the transcription factor-level as they relate to the gene FOXO1 and FOXO3. Furthermore, this assay endpoint can be referred to as a primary readout, because this assay has produced multiple assay endpoints where this one serves a reporter gene function. To generalize the intended target to other relatable targets, this assay endpoint is annotated to the dna binding intended target family, where the subfamily is forkhead box protein.
Human liver HepG2 cells are transiently transfected with multiple reporter transcription units (MRTUs) in 6-well plates using FuGene 6 reagent (Roche; 3 ml FuGene/1 mg DNA). The MRTU constructs are regulated by a cis-regulating element (promoter). […] A major difference between the CIS and TRANS system is that in CIS activities of endogenous TFs are measured, whereas the TRANS assay evaluates changes in activities of exogenous, chimeric NR-Gal4 proteins. […] At the end of 24 hour incubation, total RNA was isolated using TriZol reagent (Invitrogen). The isolated RNA is then reverse-transcribed using oligo(dT) primer and Mo-MLV reverse transcriptase (Invitrogen) with DNAse I (Ambion) treatment for 30 min. The one-tenth of the produced cDNA was amplified by PCR using Taq DNA polymerase (Invitrogen) and two reporter sequence-specific primers. The PCR products were fluorescently labeled by primer extension with 6-arboxyfluorescein (6-FAM) 5'-labeled reporter sequence-specific primer (2 min at 95 C, 20 s at 68 C and 10 min at 72 C) and these products were digested with 5U of HpaI (New England Biolabs) for 2h at 37 C. The fragments were purified using Qiaquick PCR columns (Qiagen), analyzed on an ABI 3130xL genetic analyzer (Applied Biosystems) with peak positions identified by using a set of X-rhodamine (ROX)-labeled MapMarker1000 molecular weight standards (BioVentures). The raw capillary electrophoresis data was processed using Attagraph software (Attagene).

outcome, inactive:
C=C(c1ccc(C(=O)O)cc1)c1cc2c(cc1C)C(C)(C)CCC2(C)C
CCCCCCCCCC=CCC1CC(=O)OC1=O (stereo not given)
O=C(O)c1cccc(C(=O)O)n1
Cc1cc(C(=C2C=CC(=Nc3ccc(S(=O)(=O)O)cc3)C=C2)c2ccc(Nc3ccc(S(=O)(=O)O)cc3)cc2)cc(S(=O)(=O)O)c1N
O=C1OC2(c3ccccc31)c1cc(I)c(O)c(I)c1Oc1c2cc(I)c(O)c1I
CCCCCCC(C)(C)C(=O)O
Cn1sccc1=O
COc1cc(OC)nc(NC(=O)NS(=O)(=O)Nc2ccccc2C(=O)N(C)C)n1
CCCCCc1ccc(O)cc1
O=CC(F)(F)C(F)(F)C(F)(F)C(F)F
NNc1nc(-c2ccc([N+](=O)[O-])cc2)cs1
FC(F)(F)C(F)(F)C(F)(F)C(F)(F)I
c1cc[nH]c1
CCO[Si](C)(C)OCC
CN(C)CCOC(c1ccccc1)c1ccccc1
CCCCCCc1ccc(N)cc1
CC1CCC(C(=O)O)CC1 (stereo not given)
CC(=O)Nc1ccc(O)cc1
N=C(N)c1ccc(OCCCCCOc2ccc(C(=N)N)cc2)cc1
OCC(F)(F)C(F)(F)C(F)(F)C(F)(F)C(F)(F)C(F)(F)C(F)(F)C(F)(F)C(F)(F)C(F)(F)C(F)(F)F
O=C(O)CN(CCCN(CC(=O)O)CC(=O)O)CC(=O)O
O=C(F)C(F)(F)C(F)(F)C(F)(F)C(=O)F
CC(=O)CC(C)C
CCC1CO1 (stereo not given)
O=CC(F)(F)C(F)(F)C(F)(F)F
Nc1ccn([C@@H]2O[C@H](CO)[C@@H](O)C2O)c(=O)n1 (stereo not given in full)
Oc1cccc2c(O)cccc12
CCCCCCCCCCCC
Clc1ccc2c(Cl)ccnc2c1
Cc1ccc(N=Nc2c(O)ccc3ccccc23)c(C)c1
NCCN
Oc1c(Cl)ccc(Cl)c1Cl
CCC(C)c1nccnc1OC (stereo not given)
C=CCOCC(CO)(CO)CO
O=C(Nc1ccc(Cl)c(Cl)c1)c1cc(Cl)cc(Cl)c1O
O=C(OC(=O)C(F)(F)C(F)(F)F)C(F)(F)C(F)(F)F
CC=O
CCCCCCCCCCCCCCCC(=O)OC
CN(C)c1ccc(C(=C2C=CC(=[N+](C)C)C=C2)c2ccccc2)cc1

AC50, active:
Cc1cc(Cc2cc(C)cc(C(C)(C)C)c2O)c(O)c(C(C)(C)C)c1 51.4 µM
